91 compounds from ChEMBL document CHEMBL1201862, “PubChem BioAssay data set” (2004) can be followed below.

About 2,100 (0.53%) of roughly 400,000 compounds were called active. Not shown: some 14% with an inconclusive outcome. How the calls were made is not given here. Only a selection was taken, and actives are over-represented in it overall.

Sequence of Ataxin-2 (Homo sapiens) (Q99700 whole entry): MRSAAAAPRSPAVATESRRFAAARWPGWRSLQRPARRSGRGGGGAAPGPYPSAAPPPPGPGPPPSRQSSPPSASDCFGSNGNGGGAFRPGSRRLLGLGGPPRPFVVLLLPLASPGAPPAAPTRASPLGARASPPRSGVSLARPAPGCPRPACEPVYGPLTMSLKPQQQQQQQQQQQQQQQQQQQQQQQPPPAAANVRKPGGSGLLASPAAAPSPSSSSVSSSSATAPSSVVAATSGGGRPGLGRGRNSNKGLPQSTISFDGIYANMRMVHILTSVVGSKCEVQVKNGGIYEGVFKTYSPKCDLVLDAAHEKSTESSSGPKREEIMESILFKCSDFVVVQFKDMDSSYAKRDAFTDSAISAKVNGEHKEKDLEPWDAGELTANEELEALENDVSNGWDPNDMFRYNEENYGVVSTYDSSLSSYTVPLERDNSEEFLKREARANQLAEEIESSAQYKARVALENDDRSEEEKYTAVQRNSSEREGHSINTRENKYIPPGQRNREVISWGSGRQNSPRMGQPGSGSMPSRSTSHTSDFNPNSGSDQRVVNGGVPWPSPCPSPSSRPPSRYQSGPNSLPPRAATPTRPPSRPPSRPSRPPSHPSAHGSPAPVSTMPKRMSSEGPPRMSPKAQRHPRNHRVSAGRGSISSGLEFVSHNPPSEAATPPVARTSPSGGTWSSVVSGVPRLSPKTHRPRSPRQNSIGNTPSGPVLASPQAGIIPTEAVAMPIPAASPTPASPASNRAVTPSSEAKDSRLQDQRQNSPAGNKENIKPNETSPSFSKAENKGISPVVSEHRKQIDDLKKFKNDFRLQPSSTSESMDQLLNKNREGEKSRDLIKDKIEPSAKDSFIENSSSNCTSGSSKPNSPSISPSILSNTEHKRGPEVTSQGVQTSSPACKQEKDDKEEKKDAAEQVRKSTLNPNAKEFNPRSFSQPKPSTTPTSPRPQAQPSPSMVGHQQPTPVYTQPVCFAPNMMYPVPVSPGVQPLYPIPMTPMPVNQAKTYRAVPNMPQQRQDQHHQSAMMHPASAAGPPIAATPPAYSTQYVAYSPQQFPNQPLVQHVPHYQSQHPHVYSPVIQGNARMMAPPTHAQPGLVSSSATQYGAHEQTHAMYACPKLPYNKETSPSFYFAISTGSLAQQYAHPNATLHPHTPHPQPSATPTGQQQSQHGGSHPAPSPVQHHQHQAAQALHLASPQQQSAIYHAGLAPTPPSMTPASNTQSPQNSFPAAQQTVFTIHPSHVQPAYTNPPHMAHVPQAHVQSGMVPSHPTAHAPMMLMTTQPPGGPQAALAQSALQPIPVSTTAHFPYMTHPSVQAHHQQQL

The test addresses Ataxin-2 (Homo sapiens) (UniProt Q99700). The test can be described thus: qHTS for Inhibitors of ATXN expression. The class given is functional. A general note: Quantitative high-throughput screening tests each substance at several concentrations.
For `O=C(O)COc1c(Cl)cc(/C=C2/NC(=O)NC2=O)cc1Br`, the Potency result was “inactive”.
`CC(C)N1CCc2c(sc(NC(=O)c3cc(-c4cccs4)nc4ccccc34)c2C(N)=O)C1`: the Potency was 33.6 µM (active).
Regarding `CCCSC(=S)c1c(C)nn(-c2ccccc2)c1O`, the Potency was 22.4 µM (active).
Then `Cc1c(O)c(CN2CCCC2)cc2c3c(c(=O)oc12)CCC3`, with “inactive”.
Consider `C=CCNC(=O)c1cc2c(=O)n3ccccc3nc2s1`, for which the Potency result was “inactive”.
With `CCc1c(C)c2cc3c(c(C)c2oc1=O)OCN(CCc1ccccc1F)C3`, the Potency entry is “inactive”.
In the case of `COc1cccc(N/C(SC)=C(/C#N)C(=O)NCc2cccs2)c1`, the Potency result was “inactive”.
The result for `CCCc1nnc(NC(=O)c2nc(S(=O)(=O)Cc3cccc(C)c3)ncc2Cl)s1` reads 35.5 µM (active); that for `COc1cc(/C=C/C(=O)c2ccc3c(c2)OCO3)cc(Cl)c1O`, “inactive”; that for `CC(C)(C)N(CC#CCC(O)(c1ccccc1)c1ccccc1)CCO`, “inactive”.
With `COC(=O)c1cnc(SCc2ccc(Cl)cc2)n1C`, the Potency entry is “inactive”.
Turning to `Cc1ccc(S(=O)(=O)N(CCCO)CC(O)CON=C2c3ccccc3-c3ccccc32)cc1` (stereo unspecified), the Potency is 20 µM (active).
On to `O=C1/C(=C/c2ccco2)Oc2c1ccc(O)c2CN1CCCCC1`, for which the Potency entry is “inactive”.
With `CC(C)N1CC(C(=O)Nc2cccc([N+](=O)[O-])c2)CC1=O` (stereo unspecified), the Potency entry is “inactive”.
As to `CCn1cc(C2N3CC4(C)CN2CC(C)(C3)C4=O)c2ccccc21` (stereo unspecified), the Potency entry is “inactive”.
Turning to `COc1ccc([C@H]2C[C@H](O)[C@@H](n3cc(-c4ccc(F)cc4)nn3)CN2CC2CCCCC2)cc1`, the Potency was 39.8 µM (active).
The result for `CCOC(=O)c1c(NC(=O)C(C)Sc2cccc[n+]2[O-])sc2c1CCN(Cc1ccccc1)C2` (stereo unspecified) reads “inactive”; that for `COc1ccc(CNC(=O)c2c(Nc3ccccc3C)sc(C(=O)c3ccccc3)c2N)cc1`, 35.5 µM (active).
Take `NC(=O)CC(NC(=O)c1ccc(Br)cc1)c1ccc(N2CCCCCCC2)c([N+](=O)[O-])c1` (stereo unspecified): the Potency was 31.6 µM (active).
As for `CC/C(=C\C1CCCCC1)C(NP(=O)(c1ccccc1)c1ccccc1)c1ccccc1` (stereo unspecified), the Potency is 35.5 µM (active).
The result for `COc1cccc(CNC(=O)c2ccc(C)c(NC3=NC4CS(=O)(=O)CC4S3)c2)c1` (stereo unspecified) reads “inactive”.
Regarding `Cc1cc(C(=O)CCl)c(C)n1CC1COc2ccccc2O1` (stereo unspecified), the Potency is 26.7 µM (active).
As for `CSc1nn(Cc2ccc(Br)cc2)c(N(C(C)=O)C(C)=O)c1S(=O)(=O)c1ccccc1`, the Potency is 28.2 µM (active).
With `CCOC(=O)CCc1c(C)c2cc3c(c(C)c2oc1=O)OCN(CCc1ccccc1OC)C3`, the Potency result was “inactive”.
For the compound `CCOC(=O)/C(=C\C=C1/Sc2ccccc2N1CC)C(C)=O`, the Potency entry is “inactive”.
The result for `CC(OC(=O)c1ccccc1O)C(=O)Nc1ccc(Cl)cn1` (stereo unspecified) reads “inactive”; that for `C[C@H]1CN([C@@H](C)CO)C(=O)c2cccc(NC(=O)Nc3ccc(C(F)(F)F)cc3)c2O[C@@H]1CN(C)S(=O)(=O)c1ccc(Cl)cc1`, 25.1 µM (active); that for `CC(C)c1cc(=O)oc2c3c4c(cc12)CCCN4CCC3`, “inactive”.
Consider `COc1cc(C(=O)O/N=C2/C=CC(=O)C(C)=C2C)cc(OC)c1OC`, for which the Potency is 39.8 µM (active).
For the compound `CCCCN1C=C(C(=O)OC)C(c2ccccc2Cl)C(C(=O)OC)=C1`, the Potency result is “inactive”.
Then `O=c1oc2c3c4c(cc2c(C(F)(F)F)c1CCN1CCOCC1)CCCN4CCC3`, with “inactive”; and `CC(=O)Oc1ccc2c(c1)O/C(=C\c1ccncc1)C2=O`, with “inactive”; and `COc1ccc(N2C(=O)/C(=C\Nn3cnnc3)c3ccccc3C2=O)cc1`, with “inactive”.
For the compound `CCOc1ccc(CNCc2c(C(=O)O)n(Cc3ccc(C)cc3)c3cc(C)ccc23)cc1`, the Potency was 25.1 µM (active).
As to `O=C1c2cccc3c(O)ccc(c23)C(=O)N1Cc1ccco1`, the Potency entry was “inactive”.
With `Cc1nn(Cc2ccccc2)c(Cl)c1/C=N/NC(=O)c1cccnc1`, the Potency entry is “inactive”.
In the case of `N#Cc1sc2nc(C3CC3)cc(-c3ccc(Cl)cc3)c2c1N`, the Potency entry was “inactive”.
With `Cc1nn(CSc2c(F)c(F)c(F)c(F)c2F)c(C)c1[N+](=O)[O-]`, the Potency result is “inactive”.
With `COc1ccc(CN(C)CC(=O)Nc2ccc(SC(F)F)cc2)cc1OC`, the Potency entry was “inactive”.
As for `COc1ccc(Nc2cc(C)c3cc(NC(=O)Cc4c(F)cccc4Cl)ccc3n2)cc1`, the Potency result was “inactive”.
As to `O=C1OCCN1C(=O)[C@H]1[C@H](c2ccc(Cl)cc2)C(c2ccccc2)=NN1c1ccccc1`, the Potency entry is “inactive”.
For `Cc1cccn2c(=O)c3cc(C(=O)NCc4ccc(F)cc4)c(=N)n(CC4CCCO4)c3nc12` (stereo unspecified), the Potency entry is “inactive”.
The result for `Nc1cccc(Oc2c(F)c(F)c(Oc3cccc(N)c3)c(F)c2F)c1` reads “inactive”; that for `O=C(NCc1cccnc1)/C(=C/c1ccc(-c2ccc(Cl)cc2)o1)S(=O)(=O)c1ccccc1`, 35.5 µM (active).
For the compound `COc1ccc(C2CC(c3ccccc3F)=NN2c2ccc(S(N)(=O)=O)cc2)cc1` (stereo unspecified), the Potency result was “inactive”.
The result for `Cc1ccnc2nc(C(=O)Nc3nnc(-c4ccccc4)o3)nn12` reads “inactive”; that for `COc1ccccc1-c1sc2ccccc2c1C#Cc1ccc(N(C)C)cc1`, “inactive”; that for `O=C(CC(=O)N/N=C/c1c(F)cccc1Cl)NCCc1ccccc1`, “inactive”.
Take `CC(c1ccon1)N(C)C(=O)c1cnn(-c2ncc3c(n2)-c2ccccc2CC3)c1C1CC1` (stereo unspecified): the Potency result was “inactive”.
On to `COc1cccc2c1c(NC(=O)c1cc(C)on1)nn2C`, for which the Potency entry is “inactive”.
As to `Nc1ccc2c(c1)Oc1ccccc1C=C2`, the Potency result was “inactive”.
Consider `Cc1c(N=C2N=C(NC(=O)Nc3ccc(Cl)cc3)c3ccccc32)c(=O)n(-c2ccccc2)n1C`, for which the Potency entry is “inactive”.
`CC(C)C[C@H](NC(=O)c1[nH]cnc1C(=O)Nc1ccc(CNC(=O)OC(C)(C)C)cc1)C(=O)OC(C)(C)C`: the Potency was 28.2 µM (active).
Consider `CC(CNC(=O)c1cc(COc2ccc3ncccc3c2)on1)c1ccccc1` (stereo unspecified), for which the Potency is 44.7 µM (active).
`O=C(Nc1ccccc1)Nc1ccc2ncoc2c1`: the Potency entry is “inactive”.
Then `CN(C)c1ccc(NC2=C(Cl)C(=O)c3ccccc3C2=O)cc1`, with 25.1 µM (active); and `O=C1OCCN1C(=O)[C@H]1[C@H](c2ccccc2)C(c2ccc(F)cc2)=NN1c1ccccc1`, with “inactive”.
In the case of `Cc1cc(-c2ccccc2)nc2oc(C(=O)NN)c(N)c12`, the Potency result was “inactive”.
Then `COc1ccccc1Nc1nc(Cl)c(C=O)s1`, with “inactive”; and `Cc1csc(N/N=C/c2ccccn2)n1`, with 28.2 µM (active); and `C=CC[C@@H](CC(=O)N[C@H](CO)Cc1ccccc1)C(=O)N[C@H](COC(=O)[C@@H](CC=C)Cc1ccc(F)cc1)Cc1c[nH]c2ccccc12`, with 25.1 µM (active).
With `COc1ccc2c(c1)CCc1cn3nc(C)cc3nc1-2`, the Potency entry is “inactive”.
On to `CCOc1ccc(N(C)S(=O)(=O)c2ccc3ncc(C(=O)NCC(OC)OC)c(O)c3c2)cc1`, for which the Potency entry is “inactive”.
`Cc1cc(C)c(C#N)c(SCC(=O)c2ccccc2)n1`: the Potency entry was “inactive”.
For `CCN(CC)CCNC(=O)C(Cl)=C1C(Cl)=C(Cl)C(Cl)=C1Cl`, the Potency was 44.7 µM (active).
Then `CCS(=O)(=O)c1ccc2oc(SCC(=O)NCCc3ccccc3)nc2c1`, with “inactive”; and `O=C(CCCCCn1c(=S)[nH]c2ccc(N3CCOCC3)cc2c1=O)NCCc1ccccc1`, with “inactive”.
Consider `CCOc1ccccc1Oc1c[nH]nc1-c1ccc(OCC(=O)NN)cc1O`, for which the Potency result is “inactive”.
With `COc1ccc(C(=O)/C=C/C(=O)N(CC(=O)NC2CCCCC2)Cc2ccc(F)cc2)c(O)c1`, the Potency is 28.2 µM (active).
Take `CCCCN=c1nc(S)n(-c2ccccc2)c(C)c1C(C)=O`: the Potency is 39.8 µM (active).
Consider `O=C(Nc1cccc(Cl)c1)Nc1sccc1-c1nc2ccccc2s1`, for which the Potency entry is “inactive”.
As for `COCCNc1oc(/C=C/c2cccs2)nc1S(=O)(=O)c1ccccc1`, the Potency result is “inactive”.
As to `O=C(O)c1cc(-c2ccc(/C=C3\NC(=O)N(c4ccc(Cl)cc4)C3=O)o2)ccc1Cl`, the Potency entry was “inactive”.
As to `Cc1ccc(CC2(C)C(=O)Nc3ccc(OC(F)(F)F)cc32)cc1` (stereo unspecified), the Potency was 39.8 µM (active).
With `O=C1C=CC(=O)N1CCNc1ncc(C(F)(F)F)cc1Cl`, the Potency is 35.5 µM (active).
Turning to `COC(=O)/C=C/c1sc2nc(C)cc(C)c2c1/N=C/N(C)C`, the Potency result is “inactive”.
`O=C(/C=C/c1ccco1)Nc1ccc2nc3n(c(=O)c2c1)CCCC3`: the Potency result was “inactive”.
Then `CO/N=C(\Cn1ncc(N2CCOCC2)c(Br)c1=O)c1ccc(Cl)cc1`, with “inactive”.
`COc1ccc(OC)c(S(=O)(=O)Nc2ccc(O)c3ccccc23)c1`: the Potency was 28.2 µM (active).
`O=S(=O)(Nc1nc2n(n1)C(c1ccc(F)cc1)C=C(c1ccc(Cl)cc1)N2)c1ccccc1` (stereo unspecified): the Potency entry was “inactive”.
For `COCCNC(=O)c1cnn2c(C(F)(F)F)cc(-c3ccc(C)cc3)nc12`, the Potency result is “inactive”.
For `COc1ccc(-c2nc(NC(=O)c3ccc(OCC(=O)N4CCOCC4)c(OC)c3)sc2C)cc1`, the Potency was 15.8 µM (active).
For `CC(C)Cn1c(N)c(C(=O)COC(=O)c2cccnc2Cl)c(=O)n(C)c1=O`, the Potency entry is “inactive”.
With `O=C(Nc1ccc2c(c1)OCCO2)c1cccc2nc3ccccc3nc12`, the Potency is 35.5 µM (active).
`Cc1cc(NN)nc(NS(=O)(=O)c2ccc(Cl)cc2)n1`: the Potency entry was “inactive”.
As to `C#CC(=O)N(c1ccc(OC)cc1OC)C(C(=O)NC1CCCC1)c1cccs1` (stereo unspecified), the Potency was 2.12 µM (active).
In the case of `COc1cccc(NC(=O)/C(C#N)=C/c2ccc(-c3ccc(C)cc3)o2)c1`, the Potency entry is “inactive”.
With `CC1CCCCC1NC(=O)CCn1c(=S)[nH]c2ccccc2c1=O` (stereo unspecified), the Potency result was “inactive”.
`CCCCC[C@H](C)N1C[C@H](COCc2ccccc2)Oc2cc(N3CC[C@H](N(C)C)C3)ccc2S1(=O)=O`: the Potency was 39.8 µM (active).
For `O=C(C[C@H]1C[C@H](C(=O)N2CCOCC2)[C@@]2(CCC3CCCC3)c3[nH]c4cc(-c5ccco5)ccc4c3CCN2C1=O)NCCN1CCOCC1`, the Potency is 35.5 µM (active).
Consider `Cc1cc(-c2nnc(S)n2/N=C/C(Br)=C/c2ccccc2)[nH]n1`, for which the Potency was 14.1 µM (active).
